PubChem BioAssay (Tox21)
Records with an inconclusive call do not appear. The source made the active and inactive calls. Calls follow the shape of the dose curve; as a rule, active = well fitted cell-killing curve with a large enough effect in the repeat runs; inconclusive = weak or mixed curves, or effect the other way; inactive = flat fitted curve, though single readings scatter.

Assay: qHTS assay to identify small molecule antagonists of the constitutive androstane receptor (CAR) signaling pathway - cell viability counter screen (AID 1224837); also: nearly all actives have a fitted effect of over 45% in size
Conditions: HepG2-CYP2B6-hCAR viability, CellTiter-Fluor, 23 h, co-treated with 50 nM CITCO; series mostly up to 92.4 µM; activity change, negative = cytotoxicity: at the top concentration
Excerpt: National Center for Advancing Translational Sciences [NCATS]
NIH Chemical Genomics Center [NCGC]
U.S. Environmental Protection Agency [EPA]
National Institutes of Environmental Health Sciences [NIEHS]
National Toxicology Program [NTP]
U.S. Food and Drug Administration [FDA]
The constitutive androstane receptor (CAR) is a nuclear receptor which regulates multiple drug metabolizing enzymes (DMEs) and transporters. Activating CAR will generally increase the transcription and subsequent translation of CYP2B6 and CYP3A4. These two DMEs represent about 50% of the drug metabolizing potential in the body. When CAR is deactivated, the metabolizing potential in the body will decrease, subsequently increasing the toxicity in the body or lowering the therapeutic potential of a pro-drug. Recently, there have also been studies performed indicating CARs role in energy metabolism and cancer therapy. Therefore, inhibiting CARs activity could have a potential effect on diabetes and cancer. Identifying environmental toxins and compounds which modulate CAR, through the use of the Tox21 10K compound collection, will be an important step in determining the toxicity and potential therapeutic effects these factors will have on the human body. To differentiate true CAR antagonists from cytotoxic substances, the assay is multiplexed with a cell viability assay.
Tox21 Assay Protocol Summary:
A double-stable (hCAR and CYP2B6-2.2kb) transfected cell line, derived from human hepatoma (HepG2) cells, was utilized for the duration of the quantitative high-throughput screens. The HepG2-CYP2B6-hCAR cells were dispensed at 2500 cells/4 uL/well in 1536-well white solid bottom plates using a Multidrop Combi. After the assay plates were incubated at 37 C/5% CO2 for 4 hrs, 23 nL of compounds at 15 concentrations (from 5-48 columns) or positive control (from 1 to 4 columns) were transferred to the assay plates using a Pintool station. One uL of CITCO (final concentration = 50 nM) was added, using a Flying Reagent Dispenser, inside each well. After a 23 hr incubation period at 37 C/5% CO2, 1 uL of CellTiter-Fluor reagent was added into each well of the assay plates using a Flying Reagent Dispenser. The fluorescence intensity in the plates was then measured using a ViewLux plate reader.
% is scaled to controls: 0 for no effect and ±100 for the full control effect.

Row | SMILES | activity change, negative = cytotoxicity
1 | CC(C)(C1CCC(O)CC1)C1CCC(O)CC1 (stereo not given) | 10.1% (inactive)
2 | CCC(=O)c1ccc(Cl)cc1 | 2.77% (inactive)
3 | C=CCN1CC[C@]23CCCC[C@H]2[C@H]1Cc1ccc(O)cc13 | -11.2% [at 42.5 µM] (inactive)
4 | Cl/C=C/CCl | 5.95% (inactive)
5 | CN1COCN(Cc2cnc(Cl)s2)/C1=N\[N+](=O)[O-] | -4.07% (inactive)
6 | CC1N=C(N)OC1c1ccccc1 (stereo not given) | -13% (inactive)
7 | O=S1(=O)OCCO1 | 0.388% (inactive)
8 | COP(=O)(OC)O/C(C)=C/C(=O)N(C)C | 7.29% (inactive)
9 | Cc1ccc(-c2nc3ccc(C)cn3c2CC(=O)N(C)C)cc1 | -22.9% [at 42.5 µM] (inactive)
10 | COC[C@@H](NC(C)=O)C(=O)NCc1ccccc1 | 1.49% [at 42.5 µM] (inactive)
11 | S=C=S | 1.6% (inactive)
12 | CCCCCCCCSC(=O)Oc1cc(Cl)nnc1-c1ccccc1 | 4.89% (inactive)
13 | C[N+]1(C)CCCCC1 | 7.53% (inactive)
14 | C=C1C[C@@H]2[C@H](CC[C@]3(C)C(=O)CC[C@@H]23)[C@@]2(C)C=CC(=O)C=C12 | -9.88% [at 42.5 µM] (inactive)
15 | CCN(CCO)CCO | 1.59% (inactive)
16 | CCOC(=O)c1ncn2c1CN(C)C(=O)c1c(I)cccc1-2 | 2.49% [at 42.5 µM] (inactive)
17 | O=C(O)C(Cl)Br (stereo not given) | -0.835% (inactive)
18 | CC1NCCOC1c1ccccc1 (stereo not given) | -15.6% [at 42.5 µM] (inactive)
19 | NNCc1ccccc1 | 0.488% (inactive)
20 | c1ccc2c(c1)CCNC2 | -9.91% (inactive)

Row | SMILES | activity change, negative = cytotoxicity
21 | CCCCCCCCBr | -2.41% (inactive)
22 | CCCCS(=O)(=O)Cl | 4.28% (inactive)
23 | CCCOC(=O)c1cncn1C(C)c1ccccc1 (stereo not given) | -0.157% [at 42.5 µM] (inactive)
24 | CN(C)C1CCCCC1 | -2.71% (inactive)
25 | CCN[C@@H](C)Cc1ccccc1 | 0.588% (inactive)
26 | CNC(=O)Oc1ccccc1C(C)C | 4.69% (inactive)
27 | C[C@H](N)C(=O)c1ccccc1 | -0.227% (inactive)
28 | CCOP(=S)(OCC)SCCl | 1.75% (inactive)
29 | N#CC(Br)(Br)C(N)=O | 7.34% (inactive)
30 | ClCCCCCCCl | 5.09% (inactive)
31 | C=CC=O | -3.12% (inactive)
32 | CCCCOC(C)=O | 2.82% (inactive)
33 | Clc1nc(Cl)nc(Nc2ccccc2Cl)n1 | 5.16% (inactive)
34 | C#CC(C)(C)O | -1.67% (inactive)
35 | CC(C)(C)C(=O)C(Cl)Cl | -3.64% (inactive)
36 | CCCN1CCC[C@@H]2Cc3nc(N)ncc3C[C@H]21 | 2.61% [at 42.5 µM] (inactive)
37 | CCc1ccc(C2CCNCC2)cc1 | -0.447% [at 42.5 µM] (inactive)
38 | OP(O)c1ccccc1 | 7.87% (inactive)
39 | CCC(=O)OC1(c2ccccc2)CCN(C)CC1 | -11.6% (inactive)
40 | N#CN=C1SCCN1Cc1ccc(Cl)nc1 | 6.09% (inactive)
